About 13,000 (27%) of roughly 48,000 compounds showed an effect of 50% or more. The list shows a part of the results.
Tested on: Wolbachia pipientis
Assay: Anti-Wolbachia Cell-Based Screen
Format: functional
Design: scale not given: in the data most compounds retested in dose-response had high values
Details: 5 µM

Structure (SMILES)	Percent Effect [%]
Cc1n[nH]c(C)c1NC(=O)C1CCCN(C(=O)NCC(C)C)C1 (stereo not drawn)	113.5
CCCn1cnnc1CNC(=O)C1COc2cc(OC)ccc2C1 (stereo not drawn)	-15.52
O=S(=O)(c1ccc(F)cc1)N1CCCC1c1cc[nH]n1 (stereo not drawn)	93.9
C=C/C=c1\c(=C/C)oc2c(NCc3ccccc3)nc(C)nc12	116.4
CC1(C(=O)N2CCSCC2)CNCCO1 (stereo not drawn)	81.85
CN1CCN(Cc2ccccc2Cl)CC12CCC(=O)N(CC1CC1)CC2 (stereo not drawn)	19.23
CN(Cc1ncc(-c2ccccc2)o1)CC1CCCN1c1cccnn1 (stereo not drawn)	1.26
CCN1CCC(NC(=O)CNC(C)Cn2cccn2)CC1 (stereo not drawn)	5.956
CC1(C)CNC(=O)c2nc(C3CCCN(S(C)(=O)=O)C3)[nH]c2C1 (stereo not drawn)	-1.918
Cc1nn2cc(CCNC(=O)c3cc(C(C)C)no3)nc2s1	-4.133
O=C(COc1ccc2c(c1)CCCC2=O)NCc1ccco1	5.581
CCS(=O)(=O)Nc1ccc2c(c1)OCC(C)(C)C(=O)N2C	121.3
COc1ccccc1C(C)CC(=O)N1CCN(S(N)(=O)=O)CC1 (stereo not drawn)	6.973
O=C1OCCN1Cc1cc(C(F)(F)F)ccc1F	-10.76
CC(C)(C)C(=O)NCCC(=O)NC(C)(C)c1ccc2c(c1)OCCO2	1.419
CC(OCC1CC1)C(=O)N1CCCN(c2nc3ccccc3[nH]2)CC1 (stereo not drawn)	2.156
Cc1nn(CCC#N)c(C)c1CCC(=O)N(C(C)C)C1CC1	-0.4171
Cc1ccc(CN2C[C@H](OCC3CCN(C)CC3)[C@H]3COC[C@H]32)o1	110.9
CCN(CC)C(=O)CN1CCCC(c2nc(C)c3c(n2)N(C)CCC3)C1 (stereo not drawn)	160
CN(Cc1cc(Cl)cc2cccnc12)CC1CCN(CCO)CC1	-4.482
Cc1nc(CN2C(=O)C[C@@H]3[C@@H]2CCN3S(C)(=O)=O)cs1	77.62
CC(C)NC(=O)NC[C@H]1OC[C@@H](NCc2ccncc2)[C@@H]1O	2.532
CS(=O)(=O)CCC(=O)N1C[C@@H]2CC[C@H](C1)N(Cc1ccccn1)C2=O	13.71
CC(NC1(CNS(C)(=O)=O)CCCC1)c1ccccc1 (stereo not drawn)	-3.236
Nc1cnc(-c2ccc(F)cc2Cl)cn1	2.9
CN1CCN([C@@H]2CCN(C(N)=O)[C@H]2Cc2ccccc2)CC1	-47.59

Structure (SMILES)	Percent Effect [%]
CCc1ccc(C(=O)Nc2cc(N3CCNC3=O)ccc2Cl)o1	2.04
O=C(Cn1cc(Cl)cn1)Nc1ccc2c(c1)OCO2	1.967
O=C(C1CCOCC1)N1CCO[C@H]2[C@H](Oc3ccccn3)CC[C@@H]21.O=C(O)C(F)(F)F	-40.04
COc1cccc(CNc2c(C)cnc3c2c(=O)n(C)c(=O)n3C)c1	-20.05
COc1ccccc1OC1CN(C(=O)C2CNCC(=O)N2)C1 (stereo not drawn)	3.442
Cc1nc(CNC(=O)NCCc2ccc(N(C)C)cc2)cs1	2.73
Cc1c(S(=O)(=O)N2CCCCC2c2nnc(-c3cccs3)o2)cnn1C (stereo not drawn)	114.5
COC(=O)CNC(=O)c1ccc(OC2CCN(S(C)(=O)=O)CC2)c(Cl)c1	-7.47
CN(Cc1ccc2c(c1)OCCO2)C(=O)NCCc1cnn(C)c1	10.28
CN(C(=O)CCNC(=O)C1COc2ccccc21)c1ccccc1 (stereo not drawn)	1.32
COc1cccc(CN2C[C@H]3CCNCC[C@H]3S2(=O)=O)c1	18.94
Cc1cccc(C2CCCN2Cc2nc(N)nc(N(C)C)n2)c1C (stereo not drawn)	140.3
Cc1occc1C(=O)N1C[C@@H](C(=O)N2CCCCO2)C[C@H]2OCC[C@H]21	-3.518
Cc1ccc(CNC(C)c2cc(F)ccc2N2CCN(C)CC2)o1 (stereo not drawn)	-9.069
COc1cccc(C(=O)N2CCCC(c3cc(C)[nH]n3)C2)c1OC (stereo not drawn)	3.009
CCOCC1CN(S(=O)(=O)c2ccccc2)Cc2nccn2C1 (stereo not drawn)	89.2
N#Cc1ccc(C(=O)N2CCn3c(Cn4cccn4)cnc3C2)cc1.O=C(O)C(F)(F)F	-19.27
CNC(=O)C1CCC2(CCN(c3nncs3)CC2)CO1.O=C(O)C(F)(F)F (stereo not drawn)	1.191
O=S1(=O)C[C@@H]2[C@H](C1)N(Cc1ncc[nH]1)CCN2CCCc1ccccc1	97.44
CC1CCN(CCCNC(=O)C2CCCCC2)CC1	13.42
O=C1CN(C(=O)C2CCCCC2)CC(O)CN1Cc1ccco1 (stereo not drawn)	88.46
CCc1ccc(CN2CCCC(c3nn(C)c(=O)n3CC)C2)nc1 (stereo not drawn)	20.88
CC(C)N1CCC(C(=O)N2CCC(c3ccc(F)cc3)C2)CC1 (stereo not drawn)	11.91
Cc1noc(C)c1CN1CCCC1c1nnc2ccccn12 (stereo not drawn)	107.8
COCc1cccc(CNCc2c(C)nn(C)c2N(C)C)c1	-4.219
CS(=O)(=O)N1CC[C@@H]2[C@@H](CCC(=O)N2CCC2=CCCCC2)C1	-15.08

Structure (SMILES)	Percent Effect [%]
CC(C)N1CC(C(=O)N2CCC(Oc3ccccc3Cl)CC2)CC1=O (stereo not drawn)	-11.86
Cc1cccc(C(=O)N2C[C@@H]3[C@H](CC(=O)N4CCCC4)[C@@H]3C2)n1	-9.844
COC(=O)C(C)(C)NC(=O)c1scnc1Cl	4.833
CCNC(=O)CN(CC)C(=O)c1cccc(Nc2cnn(C)c2)c1	-0.2175
Cc1ccc(C(=O)N2CCC(n3cc(CO)nn3)CC2)cn1	1.663
Cc1nn(C)c(C)c1C1COCCN1C(=O)NC1CC1 (stereo not drawn)	-3.324
COCC(=O)N1CCC2(COCc3cnc(NCc4ccco4)nc32)C1 (stereo not drawn)	94.68
CC(C)(CNc1cn[nH]c(=O)c1Cl)c1ccc2c(c1)OCO2	11.94
CN(CCNC(=O)Nc1ccncc1)C1CCCCC1	-10.45
CC1(C)OC(=O)N(CCOc2ccc(F)cc2)C1=O	112.1
Cc1ccc(-c2nn(-c3cccc(F)c3)cc2CN(CCO)CCO)o1	2.921
Cc1cc(C(=O)N2CCc3nnc(N)cc3C2)c(C)n1C1CC1	6.232
CCOCc1nc2c(c(NCc3cc(C)on3)n1)CCN(C(C)=O)CC2	-0.7778
CC(Oc1ccc(F)cc1)C(=O)N(CC(N)=O)C1CCCC1 (stereo not drawn)	-8.353
CN(C(=O)CC1=CCCCC1)C1CCCN(C2Cc3ccccc3C2)C1 (stereo not drawn)	-26.45
O=C(CN1CCOC(Cn2cccn2)C1)NC1CCN(C2CC2)CC1 (stereo not drawn)	-5.348
CC(C)[C@H]1CN(C(=O)CC2CCC2)C[C@@H]1N(C)C	88.21
O=C(c1cc2c([nH]c1=O)CCC2)N1CCCCCC1c1ccncc1 (stereo not drawn)	23.88
c1cncc(O[C@H]2COCCN(C3CCC3)C2)c1	-11.18
O=C(Cn1nc2c(cc1=O)CCCC2)NC(C(=O)O)c1ccccc1 (stereo not drawn)	110.7
NC(=O)CCN(C(=O)c1cccc2c1OCO2)c1ccccc1	16.64
COCCCNC(=O)Cc1cc(-c2ccc(Cl)cc2)on1	18.42
Cc1nc(C)n(CC2CN(CCc3cccs3)CCO2)n1 (stereo not drawn)	-47.87
CCCN1CCC(Nc2nc(CC)ns2)CC1	-19.08
Cc1ccc(N(CCC#N)C(=O)CCc2cccnc2)cc1C	98.05
CCCN1CCC(NC(=O)Nc2ccc(OC)c(OC)c2)CC1	8.494

Structure (SMILES)	Percent Effect [%]
CNC(=O)Cc1noc(-c2cc3c(s2)CCC(C)C3)n1 (stereo not drawn)	-12.44
Cc1ccc2c(C(=O)N(C)C)cc(-c3cnn(CCO)c3)nc2c1C	115.7
CCCNC(=O)C(C)n1nc(-c2ccc(C)o2)cc(N)c1=O (stereo not drawn)	87.57
CCc1nc(CNc2nc3c(s2)c(C)nn3C)cs1	-39.2
Cc1nc(C2CCCN(C(=O)c3cnc(C)s3)C2)no1 (stereo not drawn)	-5.153
CCn1nc(C)c(CCNC(=O)C2CCCN(C(=O)N(C)C)C2)c1C (stereo not drawn)	-3.526
Cn1ccnc1CN1CCC2(CC1)CC(N1CCCC1)c1ccccc12 (stereo not drawn)	116.8
Cn1cnnc1C1CCCN(C(=O)c2cc(Cl)c3c(c2)OCO3)C1 (stereo not drawn)	-3.548
Cc1ccc(-c2cc(CNCCn3cc(C)cn3)on2)cc1	-23.87
Cc1ccc(-c2cn(C3CCN(C(=O)[C@H]4CCCO4)CC3)nn2)cc1	-12.17
O=C(c1ccncn1)N1CCO[C@H]2[C@@H](OCc3cccnc3)CC[C@@H]21	-20.63
CC(Oc1ccc(F)c(F)c1)C(=O)N(CC(N)=O)C1CCCC1 (stereo not drawn)	5.493
O=C(c1ccc(C2CCCN2C(=O)c2ccoc2)s1)N1CCOCC1 (stereo not drawn)	-19.01
O=C1C(N2CCOCC2)CCCN1Cc1cccc(C(F)(F)F)c1 (stereo not drawn)	85.07
O=C(c1coc(COc2cccc(F)c2)n1)N1CC[C@H](O)[C@@H](O)C1	-11.67
COc1ccccc1-c1noc(CNc2ccc(F)cc2OCCO)n1	0.4936
Cc1ccc(C)c2c(O)cc(CNCc3ccc(S(N)(=O)=O)cc3)nc12	-3.225
CNC(=O)[C@H]1C[C@@H]2CN(Cc3csc(C)n3)C[C@@H]2N1S(C)(=O)=O.O=C(O)C(F)(F)F	110
O=C(Cc1ccccn1)N1CCC2(CC1)[C@H](O)C[C@@H]2O	131.3
Cc1cnn(CCC(=O)N2CCN(c3nc(C)cs3)CC2)c1	-7.951
Cc1ccccc1C(O)CNS(=O)(=O)Cc1cccc(C#N)c1 (stereo not drawn)	1.082
O=C(NCCc1cccs1)[C@]12COC[C@H]1CN(Cc1ccccn1)C2.O=C(O)C(F)(F)F.O=C(O)C(F)(F)F	-75.28
Cc1cnn(CCCN2C(=O)CCc3ccccc32)c1	16.17
c1ccc(Cc2nc(CNC3CCC4(CCNCC4)CC3)no2)cc1	94.06
Cc1oc(C)c(C(=O)NCc2cccnc2N(C)C)c1C	-9.408
